Reference: the supplement of paper PMC10338343
± gives the standard deviation.

tested on: EfPiwi piRISC loaded with L1MC piRNA (26 nt); experiment: pre-steady-state target cleavage rate (min^-1); auxiliary factor: 500 nM Ephydatia muelleri Gtsf1; guide: L1MC piRNA 5'p-UAACUAAAUACUAUGCAAGCUGUAGG; MIWI and MILI are mouse PIWI proteins and EfPiwi is from a freshwater sponge; tags in brackets are library labels; higher = faster piRNA-guided slicing of the target
Method: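 Cleave-'n-Seq: a library of target RNAs (target site in constant flanks) at […] was incubated with 1 nM active freshwater sponge Ephydatia fluviatilis Piwi piRISC (synthetic 5'-monophosphorylated piRNA guide) with or without 500 nM EmGtsf1 at 33 °C for 1 min to 16 h. Uncleaved targets were sequenced and the pooled three trials fitted to a burst-and-steady-state model to give the pre-steady-state cleavage rate (min^-1). Sequence is the target site only. Fits with R² ≤ 0 are excluded.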

Sequence | pre-steady-state target cleavage rate
UCCUGGAACAGCUUGCAUAGUAUCUAGUUA | 0.0068 ± 0.0027
UCCUGCUACAGCUUCGCAUAGUAUUUAGUUA | 0.0225 ± 0.0071
UCCUCCUAGAGCUUGCAUAGUAUAUAGUUA | 0.00597 ± 0.0022
UCCUCCUAGAGCUUGCAUAGUAUUUACUUA | 0.00356 ± 0.0033
UCCUGGAUGAGCUUGCAUAGUAUUAUAGUUA | 0.0159 ± 0.0056
UCCUGGUACGCUUGCAUAGUAUUUAGUUA | 0.00582 ± 0.0027
UCCUCCUACACCUUGCAUUGUAUUUAGUUA | 0.0139 ± 0.0056
UCCUGCAAGAGCUUGCAUAGUAUUUAGUUA | 0.0267 ± 0.0065
UCCUCCUACAGGAAGCAUAGUAUUUAGUUA | 0.0159 ± 0.0041
UCCUGGAUGUCCGUGCAUAGUAUUUAGUUA | 0.00483 ± 0.0024
UCCUGCUACAGCUUGCAUAGUAUAAAGAAA | 0.00337 ± 0.0023
UCCUCCUAGAGCUAGCAUAGUAUUUAGUUA | 0.0136 ± 0.0043
UCCUCCUACAGCUUGCAUAGUAAUUAGUAA | 0.0063 ± 0.0029
UCCUGCUACAGCUUGCUUAGUAUUUAGUUA | 0.0201 ± 0.0068
UCCUCCAUCAGCUUGCAUAGUAUUUAGUUA | 0.0155 ± 0.005
UCCUGGAUCAGGUUGCAUAGUAUUUAGUUA | 0.0232 ± 0.0061
UCCUGGAUGUCCUUUGCAUAGUAUUUAGUUA | 0.00785 ± 0.0043
UCCUCCUUGAGCUUGCAUAGUAUUUAGAAA | 0.00549 ± 0.0018
UCCUGCUACAGCUUGCAUAGUAUUUAGUUU [g2:g25:cont:t1U] | 0.158 ± 0.042
UCCUGCUACUGCUUCCAUAGUAUUUAGUUA | 0.00205 ± 0.0016

Sequence | pre-steady-state target cleavage rate
UCCUGGAUGUGCUUGGCAUAGUAUUUAGUUA | 0.00458 ± 0.0029
UCCUGGUACAGCUUGCAUAGUAUUUAUUUA | 0.00732 ± 0.0063
UCCUGGAACAGCUUGCAUAGUAUUUGUUA | 0.00531 ± 0.0019
UCCUGGUACGAGCUUGCAUAGUAUUUAGUUA | 0.00873 ± 0.0027
UCCUCCUACAGCUUGCAUAGUAUUUUCAAA | 0.00383 ± 0.0027
UCCUGGAUCAGCUUGCAUAGUAUUCAGUUA | 0.00509 ± 0.0019
UCCUGGAUCAGCUUGCUUACUAUUUAGUUA | 0.0032 ± 0.0024
UCCUCCUACAGCUUGCUUAGUAUUAAGUUA | 0.00459 ± 0.0031
UCCUCCUACAGCUUGCUUAGUAUUUACUUA | 0.00381 ± 0.003
UCCUGCAUGAGCUUGCAUAGUAUUUAGAAA | 0.00569 ± 0.0021
UCCUGGAUCCAGCUUGCAUAGUAUUUAGUUA | 0.126 ± 0.022
UCCUCGUACACCUUGCAUAGUAUUUAGUUA | 0.1 ± 0.029
UCCUGGAUCAGUUGCAUAGUAUUUAGUUA | 0.0258 ± 0.0051
UCCUGGAUGUGCUUGCAUAGUAUGUUAGUUA | 0.00406 ± 0.0038
UCCUCCUACAGCAAGCAUAGUAUUUAGUAA | 0.00371 ± 0.0026
UCCUCCUACAGCUUGCAUAGUUUUUAGAAA | 0.00527 ± 0.0024
UCCUGGUACAGCUUGCAUAGUAUUUAGUUU [g2:g24:cont:t1U] | 0.117 ± 0.038
UCCUGGAACAGGUUGCAUAGUAUUUAGAAA | 0.00261 ± 0.0017
UCCUCCAUCAGCUUGCAUAGUAUUUAGAAA | 0.00539 ± 0.0026
UCCUGGAAGAGCUUGCUUAGUAUUUAGUUA | 0.0135 ± 0.0043
